Results as given in PubChem BioAssay AID623911 (Vanderbilt High Throughput Screening Facility, 2012).
Hit rate of the full screen: of about 2,100 compounds, about 770 (37%) were called active.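 Rule for the calls: active = by-eye trace score of 1 for enhancers or -1 for inhibitors, so actives lie on both sides (some results past the limit were not filed as active); inactive = score 0, or 3 fluorescent, or 4 baseline rise.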 Some of the results follow.

What follows are compounds tested against G protein-activated inward rectifier potassium channel 2 (Homo sapiens) + G protein-activated inward rectifier potassium channel 1 (Homo sapiens) (UniProt P48051+P48549) (assay: GIRK1/2 thallium flux modulators, retest, confirmation, cell-based, HEK293 rmGlu8/hGIRK1/2, FluoZin-2 (AID 623911)). Conditions: HEK293 rmGlu8/hGIRK1/2, thallium flux FluoZin-2; actives lie on both sides; glutamate co-added at its EC20 level.
Chain of G protein-activated inward rectifier potassium channel 2 (Homo sapiens) + G protein-activated inward rectifier potassium channel 1 (Homo sapiens) (P48051 whole entry, looked up): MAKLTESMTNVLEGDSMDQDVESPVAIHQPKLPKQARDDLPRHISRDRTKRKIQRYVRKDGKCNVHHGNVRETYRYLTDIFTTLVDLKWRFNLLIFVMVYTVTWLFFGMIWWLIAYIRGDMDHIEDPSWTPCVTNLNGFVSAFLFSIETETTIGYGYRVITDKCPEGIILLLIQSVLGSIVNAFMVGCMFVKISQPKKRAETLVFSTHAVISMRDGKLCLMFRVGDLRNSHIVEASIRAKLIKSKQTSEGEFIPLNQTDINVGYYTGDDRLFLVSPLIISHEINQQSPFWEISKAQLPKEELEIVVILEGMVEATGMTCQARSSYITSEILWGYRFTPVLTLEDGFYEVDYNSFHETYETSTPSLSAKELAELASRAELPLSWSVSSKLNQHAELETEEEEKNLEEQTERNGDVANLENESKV
Chain of G protein-activated inward rectifier potassium channel 2 (Homo sapiens) + G protein-activated inward rectifier potassium channel 1 (Homo sapiens) (P48549 whole entry, looked up): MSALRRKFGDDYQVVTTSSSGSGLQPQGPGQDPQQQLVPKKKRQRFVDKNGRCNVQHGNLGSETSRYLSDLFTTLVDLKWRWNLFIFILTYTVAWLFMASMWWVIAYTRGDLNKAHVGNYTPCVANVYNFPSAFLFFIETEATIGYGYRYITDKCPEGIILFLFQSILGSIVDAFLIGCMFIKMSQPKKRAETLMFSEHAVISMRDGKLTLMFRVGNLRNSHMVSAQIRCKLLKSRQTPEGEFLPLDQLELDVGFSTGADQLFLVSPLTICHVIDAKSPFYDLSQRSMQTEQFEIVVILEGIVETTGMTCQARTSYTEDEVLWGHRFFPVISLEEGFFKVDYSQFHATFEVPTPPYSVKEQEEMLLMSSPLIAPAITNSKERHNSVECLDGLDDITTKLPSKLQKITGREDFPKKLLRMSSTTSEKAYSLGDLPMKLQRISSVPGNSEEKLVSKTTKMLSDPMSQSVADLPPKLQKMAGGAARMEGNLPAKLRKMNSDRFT
With `CN1C=CC2=C(C#N)C(N)C(C#N)(C#N)[C@H](c3ccccc3)[C@H]2C1` (stereo partly drawn) the manual score was 1.5 (inactive). With `Cc1cc2c(cc1C)NC(c1c(C)n(C)n(-c3ccccc3)c1=O)C1=C(CC(C)(C)CC1=O)N2` (stereo not drawn) the manual score was 3 (inactive). In the case of `Cc1ccc(C(=O)NNC(=S)NC(=O)c2ccc(Cl)cc2Cl)cc1`, the manual score is reported as 0.5 (inactive). With `COC(=O)c1ccc(C(=O)NC(=S)Nc2nc3c(s2)CCCC3)cc1` the manual score was 1 (active). For `O=C(Nc1ccc(CN2CCOCC2)cc1)c1cc2ccccn2n1`, the manual score was 0 (inactive). For `O=C(CC(O)(C(F)(F)F)C(F)(F)F)Nc1ccc(Cl)c(Cl)c1`, the manual score was 0 (inactive). `CN(C(=O)CSC1=Nc2ccccc2C2=NC(c3ccccc3)C(=O)N12)C1CCCCC1` (stereo not drawn) was tested, and the manual score was -1 (active). For `COc1ccc(N(CC(=O)NCCSc2ccccn2)S(C)(=O)=O)cc1Cl`, the manual score was 0 (inactive). For `O=C(Nc1nnc(-c2ccc(Cl)cc2)o1)c1ccccc1Br`, the manual score was 1 (active). In the case of `COc1cc(NC(=O)Cc2cccs2)cc(OC)c1`, the manual score is reported as 1 (active). For `COc1ccc(C2=Nn3c(nnc3C3CCCCC3)SC2)cc1OC`, the manual score was 0 (inactive). In the case of `COc1ccccc1NC(=S)NCCc1ccc(Cl)cc1`, the manual score is reported as 0 (inactive). For `CS(=O)(=O)c1ccc2nc(NC(=O)C3C4C=CC(C4)C3C(=O)O)sc2c1` (stereo not drawn), the manual score was 0 (inactive). With `C=CCNc1nc(N2CCCC2)nc2ccccc12` the manual score was -1 (active). With `COc1ccc(NC(=O)COC(=O)CC23CC4CC(CC(C4)C2)C3)c([N+](=O)[O-])c1` the manual score was 0 (inactive). With `COc1c(Cl)cc(Cl)cc1CNCCNCC(C)O` (stereo not drawn) the manual score was 1 (active). In the case of `CCOc1cc(/C=N/NC(=O)CNc2cccc(C)c2)ccc1OC(=O)c1ccccc1`, the manual score is reported as 0 (inactive). With `O=C(c1ccccc1)N1CCCc2ccccc21` the manual score was 0 (inactive). In the case of `Cc1cccc(N2C(N)=NC(N)=NC23CCCCC3)c1`, the manual score is reported as 0 (inactive). With `O=C(Nc1nnc(-c2cccs2)o1)c1cccc(Oc2ccccc2)c1` the manual score was 1 (active). With `CCOC(=O)/C(=C/C=C1\Sc2ccccc2N1CC)C(C)=O` the manual score was 3 (inactive). In the case of `c1csc(CCNc2ncnc3sc4c(c23)CCC4)c1`, the manual score is reported as -1 (active). In the case of `COc1ccc2nc(N3C(=O)/C(=C/c4ccccc4)NC3=S)sc2c1`, the manual score is reported as 1 (active). With `COc1ccc2nc(N=Nc3ccc(O)c4ccccc34)sc2c1` the manual score was 0 (inactive). For `Cc1ccc(-c2csc3nc[nH]c(=S)c23)cc1C`, the manual score was 1 (active). For `COc1cc(OC)c(NC(=O)CCNC(=O)Cn2cnc3ccccc3c2=O)cc1Cl`, the manual score was 0 (inactive). `CCCCN(CCCC)C(=S)N/N=C/c1c(C)[nH]n(-c2ccccc2)c1=O` was tested, and the manual score was 1 (active). In the case of `CC1(C)Cc2cccc(OCC(=O)Nc3ccccc3N3CCOCC3)c2O1`, the manual score is reported as -0.5 (inactive). For `CCc1cc2cc(C)ccc2nc1SCC(=O)N1CCN(C(=O)c2ccco2)CC1`, the manual score was 0 (inactive). In the case of `Cc1cc2c(cc1C)C(=O)NC(C)(C)C2`, the manual score is reported as 0 (inactive). In the case of `Cc1c(C2Nc3ccccc3NC3=C2C(=O)CC(C)(C)C3)cnn1C` (stereo not drawn), the manual score is reported as 0 (inactive). `CCC1CCCN1Cn1cnc2c([nH]c3ccc(OC)cc32)c1=O` (stereo not drawn) was tested, and the manual score was 0 (inactive). With `COc1ccc(-c2nnc(Nc3nc4c(OC)cccc4s3)o2)cc1` the manual score was 1 (active). For `CC(C)(C)CC(=O)Nc1ccc(C(N)=O)cc1`, the manual score was 0 (inactive). In the case of `O=c1c2ccccc2[nH]c(=S)n1C1CCCCC1`, the manual score is reported as 0 (inactive). In the case of `Cc1nc(N2CCN(C(=O)COc3ccccc3)CC2)c2c(C)c(C)sc2n1`, the manual score is reported as -0.5 (inactive). With `O=C(NN=c1c(=O)c2ccccc2c1=O)c1ccccc1` the manual score was 1 (active). `O=C(COC(=O)c1cccc(N2C(=O)c3ccccc3C2=O)c1)Nc1ccccc1` was tested, and the manual score was 0 (inactive). With `C=CCNC(=O)NC(=S)c1ccccc1` the manual score was 0 (inactive). For `Cc1nn2c(NCCCN(C)C)c3c(nc2c1-c1ccccc1)CCC3`, the manual score was -1 (active). `COCCNCCOc1ccccc1-c1ccccc1` was tested, and the manual score was -1 (active). For `CCOC(=O)c1ccccc1NC(=O)CSc1nnc(COc2ccccc2)n1CC`, the manual score was -0.5 (inactive). With `O=S(=O)(Nc1cc(Cl)ccc1N1CCCCC1)c1cccs1` the manual score was -1 (active). For `CCOc1cccc(C(=O)NC(=S)Nc2ccccc2)c1`, the manual score was 0 (inactive). For `CCN1C(=O)/C(=C/c2ccc(C)s2)NC1=S`, the manual score was 1 (active). `O=C(NNc1nc2ccccc2nc1C(F)(F)F)c1ccccc1` was tested, and the manual score was 1 (active). `CCN(CC)C(=S)NC(=O)c1ccc(Cl)cc1Cl` was tested, and the manual score was 1 (active). `COc1ccc(OCc2nc(N)nc(Nc3ccccc3)n2)cc1` was tested, and the manual score was 0 (inactive). `CN1C(=O)NC(c2ccccc2)C2=C1CN(Cc1ccccc1)C2=O` (stereo not drawn) was tested, and the manual score was 0 (inactive). With `CCc1cc(C(=O)NNC(=S)Nc2cc(C)ccc2C)cs1` the manual score was 1 (active). `O=C(Nc1nc(-c2ccccn2)cs1)c1ccc(Br)s1` was tested, and the manual score was 0 (inactive). `C#CC(CO)N(CCN(Cc1ccccc1)C(C#C)CO)Cc1ccccc1` (stereo not drawn) was tested, and the manual score was -1 (active). With `Cc1nccn1CCc1nc(N)nc(N)n1` the manual score was 0 (inactive).
